# Reference: the supplement of paper PMC8728848
# The entries come from a sample that favours the strongest signals as a whole.
# B1: DBA (Dolichos biflorus) (protein)
# chain: ANIQSFSFKNFNSPSFILQGDATVSSGKLQLTKVKENGFPLRFPSGRAFYSSPIQIYDKFTGAVASWATSFTVKISAPSKASFADGIAFALVPVGSEPRRNGGYLGVFDSDVYNNSAQTVAVEFDTLSNSGWDPSMKHIGIDVNSIKSIATVSWDLANGENAEILITYNAATSLLVVSLVHPSRRTSYILSERVDITNELPEYVGVGFSATTGLSEGYIETHDVLSWSFASRLPDDSTAEPLDLARYLVRNVL
# What was measured:
# Experiment in all cases: glycan array binding signal (z-score within array); higher = stronger binding
# Conditions in all cases: glycan notation: IUPAC condensed, linker removed
# [1] = biological target: Fuc(a1-2)Gal(b1-3)GalNAc(a1-3)[Fuc(a1-2)]Gal(b1-4)Glc
# Outline: (§1)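 Glycan array data were curated from 3228 arrays in the Consortium for Functional Glycomics database and kept only where the protein sequence was available. Glycan names were converted to IUPAC-condensed notation, and columns mapping to the same glycan were averaged. The binding signal is a within-array Z-score, averaged across arrays of the same protein sequence at different concentrations or buffers and across linkers. Negative Z-scores can be read as non-binding.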
# [2] = biological target: Fuc(a1-2)Gal(b1-3)GlcNAc(b1-3)[Gal(b1-4)GlcNAc(b1-6)]Gal(b1-4)Glc
# Outline: as §1
# [3] = biological target: Fuc(a1-2)Gal(b1-3)GlcNAc(b1-3)[Neu5Ac(a2-6)Gal(b1-4)GlcNAc(b1-6)]Gal(b1-4)Glc
# Outline: as §1
# [4] = biological target: Fuc(a1-2)Gal(b1-3)[Fuc(a1-4)]GlcNAc
# Outline: as §1
# [5] = biological target: Fuc(a1-2)Gal(b1-4)Glc6S
# Outline: as §1
# [6] = biological target: Fuc(a1-2)Gal(b1-4)[Fuc(a1-3)]GlcNAc(b1-3)GalNAc
# Outline: as §1
# [7] = biological target: Fuc(a1-2)Gal3S(b1-4)GlcNAc
# Outline: as §1
# [8] = biological target: Fuc(a1-2)Gal6S(b1-4)Glc
# Outline: as §1
# [9] = biological target: Fuc(a1-2)[GalNAc(a1-3)]Gal
# Outline: as §1
# [10] = biological target: Fuc(a1-2)[GalNAc(a1-3)]Gal(b1-3)GlcNAc(b1-6)GalNAc
# Outline: as §1
# [11] = biological target: Fuc(a1-2)[GalNAc(a1-3)]Gal(b1-4)Glc
# Outline: as §1
# [12] = biological target: Fuc(a1-2)[GalNAc(a1-3)]Gal(b1-4)GlcNAc
# Outline: as §1
# [13] = biological target: Fuc(a1-2)[GalNAc(a1-3)]Gal(b1-4)[Fuc(a1-3)]GlcNAc(b1-3)GalNAc
# Outline: as §1
# [14] = biological target: Fuc(a1-3)[Gal(b1-4)]GlcNAc(b1-2)Man
# Outline: as §1
# [15] = biological target: Fuc(a1-3)[Gal(b1-4)]GlcNAc(b1-4)Gal(b1-4)[Fuc(a1-3)]GlcNAc
# Outline: as §1
# [16] = biological target: Fuc(a1-3)[Gal3S(b1-4)]GlcNAc6S
# Outline: as §1
# [17] = biological target: Fuc(a1-4)GlcNAc
# Outline: as §1
# [18] = biological target: Gal(a1-3)Gal(b1-3)GlcNAc
# Outline: as §1
# [19] = biological target: Gal(a1-3)Gal(b1-4)Glc
# Outline: as §1
# [20] = biological target: Gal(a1-4)Gal(b1-3)GlcNAc(b1-2)Man(a1-3)[Gal(a1-4)Gal(b1-3)GlcNAc(b1-2)Man(a1-6)]Man(b1-4)GlcNAc(b1-4)GlcNAc
# Outline: as §1
# [21] = biological target: Gal(a1-4)GlcNAc
# Outline: as §1
# [22] = biological target: Gal(b1-2)Gal
# Outline: as §1
# [23] = biological target: Gal(b1-3)GlcNAc(b1-3)Gal(b1-4)GlcNAc(b1-3)Gal(b1-4)GlcNAc(b1-2)[Gal(b1-3)GlcNAc(b1-3)Gal(b1-4)GlcNAc(b1-3)Gal(b1-4)GlcNAc(b1-6)]Man(a1-6)[Gal(b1-3)GlcNAc(b1-3)Gal(b1-4)GlcNAc(b1-3)Gal(b1-4)GlcNAc(b1-2)Man(a1-3)]Man(b1-4)GlcNAc(b1-4)[Fuc(a1-6)]GlcNAc
# Outline: as §1
# [24] = biological target: Gal(b1-3)GlcNAc(b1-3)Gal(b1-4)[Fuc(a1-3)]GlcNAc(b1-6)[Gal(b1-3)GlcNAc(b1-3)]Gal(b1-4)Glc
# Outline: as §1
# [25] = biological target: Gal(b1-3)GlcNAc(b1-3)GalNAc
# Outline: as §1
# [26] = biological target: Gal(b1-4)GlcNAc(b1-3)Gal(b1-3)GlcNAc
# Outline: as §1
# [27] = biological target: Gal(b1-4)GlcNAc(b1-3)GalNAc
# Outline: as §1
# [28] = biological target: Gal(b1-4)GlcNAc(b1-6)[Gal(b1-3)]GalNAc
# Outline: as §1
# [29] = biological target: GalNAc(a1-3)GalNAc
# Outline: as §1
# [30] = biological target: GalNAc(a1-3)GalNAc(a1-3)Gal(a1-4)Gal(b1-4)GlcNAc
# Outline: as §1
# [31] = biological target: GalNAc(a1-3)GalNAc(b1-3)Gal(a1-4)Gal(b1-4)Glc
# Outline: as §1
# [32] = biological target: GalNAc(b1-4)GlcNAc6S
# Outline: as §1
# [33] = biological target: GlcNAc(a1-4)Gal(b1-4)GalNAc
# Outline: as §1
# [34] = biological target: GlcNAc(a1-4)Gal(b1-4)GlcNAc(b1-3)Gal(b1-4)[Fuc(a1-3)]GlcNAc(b1-3)Gal(b1-4)[Fuc(a1-3)]GlcNAc
# Outline: as §1
# [35] = biological target: GlcNAc(b1-2)[GlcNAc(b1-4)]Man(a1-3)[GlcNAc(b1-4)][GlcNAc(b1-2)Man(a1-6)]Man(b1-4)GlcNAc(b1-4)GlcNAc
# Outline: as §1
# [36] = biological target: GlcNAc(b1-3)Gal(b1-4)GlcNAc(b1-3)Gal(b1-4)GlcNAc(b1-3)Gal(b1-4)GlcNAc(b1-3)Gal(b1-4)GlcNAc(b1-2)[GlcNAc(b1-3)Gal(b1-4)GlcNAc(b1-3)Gal(b1-4)GlcNAc(b1-3)Gal(b1-4)GlcNAc(b1-3)Gal(b1-4)GlcNAc(b1-6)]Man(a1-6)[GlcNAc(b1-3)Gal(b1-4)GlcNAc(b1-3)Gal(b1-4)GlcNAc(b1-3)Gal(b1-4)GlcNAc(b1-3)Gal(b1-4)GlcNAc(b1-2)Man(a1-3)]Man(b1-4)GlcNAc(b1-4)[Fuc(a1-6)]GlcNAc
# Outline: as §1
# [37] = biological target: GlcNAc(b1-3)Gal(b1-4)GlcNAc(b1-3)GalNAc
# Outline: as §1
# [38] = biological target: GlcNAc(b1-3)GalNAc
# Outline: as §1
# [39] = biological target: GlcNAc(b1-4)Gal(b1-4)GlcNAc
# Outline: as §1
# [40] = biological target: Kdn(a2-3)Gal(b1-3)GlcNAc
# Outline: as §1
# [41] = biological target: Man(a1-2)Man(a1-2)Man(a1-6)[Man(a1-3)]Man
# Outline: as §1
# [42] = biological target: MurNAc(b1-4)GlcNAc
# Outline: as §1
# [43] = biological target: Neu5Ac(a2-3)GalNAc
# Outline: as §1
# [44] = biological target: Neu5Ac(a2-3)[GalNAc(b1-4)]Gal(b1-4)Glc
# Outline: as §1
# [45] = biological target: Neu5Ac(a2-3)[GalNAc(b1-4)]Gal(b1-4)GlcNAc
# Outline: as §1
# [46] = biological target: Neu5Ac(a2-6)Gal(b1-4)GlcNAc
# Outline: as §1
# [47] = biological target: Neu5Ac(a2-6)Gal(b1-4)GlcNAc(b1-2)Man
# Outline: as §1
# [48] = biological target: Neu5Ac(a2-6)Gal(b1-4)GlcNAc(b1-2)Man(a1-3)Man(b1-4)GlcNAc(b1-4)GlcNAc
# Outline: as §1
# [49] = biological target: Neu5Ac(a2-6)Gal(b1-4)GlcNAc(b1-2)Man(a1-6)[Gal(b1-4)GlcNAc(b1-2)Man(a1-3)]Man(b1-4)GlcNAc(b1-4)GlcNAc
# Outline: as §1
# [50] = biological target: Neu5Ac(a2-6)Gal(b1-4)GlcNAc6S
# Outline: as §1
# [51] = biological target: Neu5Ac(a2-8)Neu5Ac(a2-3)[Gal(b1-3)GalNAc(b1-4)]Gal(b1-4)Glc
# Outline: as §1
# [52] = biological target: Neu5Ac(a2-8)Neu5Ac(a2-8)Neu5Ac(a2-8)Neu5Ac(a2-3)[GalNAc(b1-4)]Gal(b1-4)Glc
# Outline: as §1
binder,measurement,setting,value
B1,glycan array binding signal (z-score),[1],-0.133
same,glycan array binding signal (z-score),[2],-0.099
same,glycan array binding signal (z-score),[3],-0.152
same,glycan array binding signal (z-score),[4],-0.142
same,glycan array binding signal (z-score),[5],-0.09
same,glycan array binding signal (z-score),[6],0.449
same,glycan array binding signal (z-score),[7],-0.041
same,glycan array binding signal (z-score),[8],0.346
same,glycan array binding signal (z-score),[9],0.024
same,glycan array binding signal (z-score),[10],-0.113
same,glycan array binding signal (z-score),[11],0.577
same,glycan array binding signal (z-score),[12],0.575
same,glycan array binding signal (z-score),[13],0.333
same,glycan array binding signal (z-score),[14],-0.116
same,glycan array binding signal (z-score),[15],-0.19
same,glycan array binding signal (z-score),[16],-0.015
same,glycan array binding signal (z-score),[17],-0.115
same,glycan array binding signal (z-score),[18],-0.124
same,glycan array binding signal (z-score),[19],-0.119
same,glycan array binding signal (z-score),[20],-0.059
same,glycan array binding signal (z-score),[21],-0.126
same,glycan array binding signal (z-score),[22],-0.113
same,glycan array binding signal (z-score),[23],0.071
same,glycan array binding signal (z-score),[24],-0.1
same,glycan array binding signal (z-score),[25],-0.126
same,glycan array binding signal (z-score),[26],-0.125
same,glycan array binding signal (z-score),[27],-0.144
same,glycan array binding signal (z-score),[28],-0.121
same,glycan array binding signal (z-score),[29],12.1
same,glycan array binding signal (z-score),[30],12.5
same,glycan array binding signal (z-score),[31],13.4
same,glycan array binding signal (z-score),[32],1.8
same,glycan array binding signal (z-score),[33],-0.085
same,glycan array binding signal (z-score),[34],-0.007
same,glycan array binding signal (z-score),[35],-0.133
same,glycan array binding signal (z-score),[36],-0.1
same,glycan array binding signal (z-score),[37],-0.139
same,glycan array binding signal (z-score),[38],-0.101
same,glycan array binding signal (z-score),[39],-0.16
same,glycan array binding signal (z-score),[40],-0.169
same,glycan array binding signal (z-score),[41],-0.081
same,glycan array binding signal (z-score),[42],-0.119
same,glycan array binding signal (z-score),[43],-0.165
same,glycan array binding signal (z-score),[44],4.19
same,glycan array binding signal (z-score),[45],3.09
same,glycan array binding signal (z-score),[46],-0.103
same,glycan array binding signal (z-score),[47],-0.127
same,glycan array binding signal (z-score),[48],-0.098
same,glycan array binding signal (z-score),[49],-0.144
same,glycan array binding signal (z-score),[50],-0.118
same,glycan array binding signal (z-score),[51],-0.124
same,glycan array binding signal (z-score),[52],-0.104
